Test results published in the supplement of paper PMC6607015.
Counter-ions that a name gives are not always drawn.

These molecules were tested on A431 (assay: LBPA endosome anti-LBPA integrated intensity (sum per cell), Z-score; higher = more LBPA staining). Conditions: compound concentration in added solution (µM; 5 µl added to 20 µl cells): 10; 18 h.
Method in brief: (§1)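 Each value is a Z-score normalised in AcuityXpress from per-cell integrated LBPA or filipin intensity, taken over the whole cell or within LBPA endosomes. Duplicate 384-well imaging plates held 5 µl of 10 µM compound solution, onto which 3,500 HeLa MZ or A431 cells in 20 µl were seeded per well. After 18 h the cells were fixed in 4% PFA, stained with 6C4 anti-LBPA antibody, filipin, propidium iodide and CellTracker green, imaged four times per well at 20× and segmented in MetaXpress.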

| SMILES | LBPA endosome anti-LBPA integrated intensity (z-score) |
| --- | --- |
| Cc1ccc(NC(=O)c2ccc(CN3CCN(C)CC3)cc2)cc1Nc1nccc(-c2cccnc2)n1 [Imatinib] | 3.97 |
| Cc1cc2c(cc1S(N)(=O)=O)S(=O)(=O)CCC2 [Meticrane] | -0.412 |
| O=C1O[C@H]([C@@H](O)CO)C(O)=C1O [Ascorbic acid] | -0.608 |
| N=C(N)NCC1COC2(CCCCC2)O1 (stereo not given) [Guanadrel sulfate] | -0.435 |
| CC[N+](C)(CC)CCOC(=O)C1c2ccccc2Oc2ccccc21 [Methantheline bromide] | -0.356 |
| CO/N=C(\C(=O)N[C@@H]1C(=O)N2C(C(=O)O)=C(COC(N)=O)CS[C@H]12)c1ccco1 [Cefuroxime sodium salt] | -0.467 |
| O=C(OCC(O)CO)c1ccccc1Nc1ccnc2cc(Cl)ccc12 (stereo not given) [Glafenine hydrochloride] | 0.592 |
| C[C@@H]1NC(=O)NC1=O [Methylhydantoin-5-(L)] | -0.307 |
| CC1(C)O[C@@H]2C[C@H]3[C@@H]4C[C@H](F)C5=CC(=O)CC[C@]5(C)[C@H]4[C@@H](O)C[C@]3(C)[C@]2(C(=O)CO)O1 [Flurandrenolide] | -0.226 |
| C/C(=C(\CCOP(=O)(O)O)SC(=O)c1ccccc1)N(C=O)Cc1cnc(C)nc1N [Benfotiamine] | -0.532 |
| CN1CCN(CCCN2c3ccccc3Sc3ccc(S(=O)(=O)N(C)C)cc32)CC1 [Thioproperazine dimesylate] | 2.72 |
| CN(C)CCOC(=O)C(c1ccccc1)C1(O)CCCC1 (stereo not given) [Cyclopentolate hydrochloride] | -0.331 |
| Clc1cccc(Cl)c1NC1=NCCN1 [Clonidine hydrochloride] | -0.318 |
| CCN(CC)CCc1nc(-c2ccccc2)no1 [Oxalamine citrate salt] | -0.387 |
| N[C@H]1CONC1=O [(S)-(-)-Cycloserine] | -0.455 |
| O=C(c1ccc(F)cc1)C1CCN(CCn2c(=O)[nH]c3ccccc3c2=O)CC1 [Ketanserin tartrate hydrate] | 0.533 |
| C[N+](C)(CCOc1ccccc1)Cc1ccccc1.O=C([O-])c1cc2ccccc2cc1O [Bephenium hydroxynaphthoate] | -0.418 |
| O=C1CCc2ccc(OCCCCN3CCN(c4cccc(Cl)c4Cl)CC3)cc2N1 [Aripiprazole] | 3.32 |
| Nc1nc(F)nc2c1ncn2[C@@H]1O[C@H](CO)[C@@H](O)[C@@H]1O [Fludarabine] | -0.338 |
| CN1CCc2cccc3c2[C@H]1Cc1ccc(O)c(O)c1-3 [R(-) Apomorphine hydrochloride hemihydrate] | 2.19 |
| C[C@]12CCC(=O)C=C1C=C[C@@H]1[C@@H]2CC[C@@]2(C)[C@H]1CC[C@@]21CCC(=O)O1 [Canrenone] | -0.209 |
| CN(C)[C@@H]1C(O)=C(C(N)=O)C(=O)[C@@]2(O)C(O)=C3C(=O)c4c(O)cccc4[C@@](C)(O)[C@H]3C[C@@H]12 [Tetracycline hydrochloride] | -0.508 |
| Cc1onc(-c2c(F)cccc2Cl)c1C(=O)N[C@@H]1C(=O)N2[C@@H]1SC(C)(C)[C@@H]2C(=O)O [Flucloxacillin sodium] | -0.384 |
| CC1(C)S[C@@H]2[C@H](NC(=O)Cc3ccccc3)C(=O)N2[C@H]1C(=O)O [Benzylpenicillin sodium] | -0.349 |
| COc1ccc2c(c1)C(=O)N(CCc1ccc(S(=O)(=O)NC(=O)NC3CCCCC3)cc1)C(=O)C2(C)C [Gliquidone] | -0.483 |
| CCCCC[C@H](O)/C=C/[C@@H]1[C@@H](C/C=C\CCCC(=O)O)[C@@H](O)C[C@H]1O [Dinoprost trometamol] | -0.294 |
| CCN(Cc1ccncc1)C(=O)C(CO)c1ccccc1 (stereo not given) [Tropicamide] | -0.503 |
| CCN(CC)CCOc1ccc(C(=C(Cl)c2ccccc2)c2ccccc2)cc1 [Clomiphene citrate (Z,E)] | 1.86 |
| CC(=O)c1ccc2c(c1)N(CCCN(C)C)c1ccccc1S2 [Acetopromazine maleate salt] | 1.92 |
| Cn1c(=O)c2c(ncn2CC(O)CO)n(C)c1=O (stereo not given) [Diprophylline] | -0.55 |

What follows are molecules tested on HeLa MZ in the same assay as above. Conditions: compound concentration in added solution (µM; 5 µl added to 20 µl cells): 10; 18 h.
Method in brief: as §1

| SMILES | LBPA endosome anti-LBPA integrated intensity (z-score) |
| --- | --- |
| O=c1cc(-c2ccc(O)c(O)c2)oc2cc(O)cc(O)c12 [Luteolin] | 0.459 |
| CC(C)(O/N=C(\C(=O)N[C@@H]1C(=O)N2C(C(=O)[O-])=C(C[n+]3ccccc3)CS[C@H]12)c1csc(N)n1)C(=O)O [Ceftazidime pentahydrate] | -0.783 |
| CC(=O)OCC(=O)[C@@]1(OC(C)=O)[C@@H](C)C[C@H]2[C@@H]3C[C@H](F)C4=CC(=O)C=C[C@]4(C)[C@@]3(F)[C@@H](O)C[C@@]21C [Diflorasone Diacetate] | -0.262 |
| CN(C)CCn1nnnc1SCC1=C(C(=O)O)N2C(=O)[C@@H](NC(=O)Cc3csc(N)n3)[C@H]2SC1 [Cefotiam hydrochloride] | -1.47 |
| CCCOc1ccc(C(=O)OCCN(CC)CC)cc1N [Proparacaine hydrochloride] | 0.26 |
